# Laboratory results taken from PubChem BioAssay.
# The list shows a part of the results. Unmarked numbers belong to inactive results. Active and inactive are the calls of the source. Unless noted, no stated cut-off is given here; in the data, active means inhibition above about 22%; inactive means the rest.
# How the values were obtained:
# [1] = biological target: Insulin-degrading enzyme (Homo sapiens) (UniProt P14735); experiment: human IDE inhibitors in live cells, confirmation, fluorescence polarization, HEK cells, FAbetaB substrate (AID 435028;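 active means mean inhibition across triplicate wells above the cutoff set by the earlier primary insulin-degrading enzyme screen, cut at about 16% in these data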;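 further: 0% = DMSO wells and 100% = 60 µM reference IDE inhibitor Ii1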); conditions: FAbetaB cleavage, at 5.59 µM, stronger effect = higher value
# [2] = cytotoxicity in HEK cells, cytotoxicity control for IDE inhibitor project, cell-based, luminescence (AID 449730); conditions: HEK293 cytotoxicity, ATP luminescence; at 5.59 µM; stronger effect = higher value;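 further: 0% = vehicle wells and 100% = reference cytotoxic drug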
# [3] = biological target: Oxytocin receptor (Homo sapiens) (UniProt P30559); experiment: human OXTR agonists, confirmation, fluorescence, CHO-OTR cells, triplicate (AID 434963;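 active means mean activation above about 20% derived from the earlier single-dose screen, limit read from the data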;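 further: peak over minimum fluorescence ratio per well during a 100 second FLIPR read; 0% = DMSO alone and 100% = oxytocin high control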); conditions: Fluo-8 calcium fluorescence, agonist, at 3 µM, stronger effect = higher value
# [4] = biological target: Vasopressin V1a receptor (Homo sapiens) (UniProt P37288); experiment: V1a receptor agonists, calcium signal, counter-screen for OXTR agonist project, triplicate, fluorescence, CHO-V1R cells (AID 434991;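 active means mean activation over triplicate exceeds the hit threshold set in the earlier primary screen, cut at about 20% in these data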;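 further: peak over basal fluorescence ratio within a 100 second read; 0% = DMSO alone and 100% = 3 nM vasopressin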); conditions: Fluo-8 calcium fluorescence, at 3 µM, stronger effect = higher value
# [5] = biological target: Photoreceptor-specific nuclear receptor (Homo sapiens) (UniProt Q9Y5X4); experiment: NR2E3 agonist confirmation in cells, cell-based, luminescence, CHO-S two-hybrid (AID 624378;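 active means average inhibition above a cutoff equal to the mean inhibition of all tested compounds plus one SD, cut at about 70% in these data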;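 further: 0% = DMSO in NR2E3 cells and 100% = DMSO in cells lacking NR2E3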); conditions: CHO-S mammalian two-hybrid NR2E3-NCOR, luciferase luminescence; at 3.98 µM; stronger effect = higher value
# [6] = GAL4-VP16 reporter modulators, confirmation, counter-screen for NR2E3 agonist project, cell-based, luminescence, CHO-S, high throughput (AID 624379;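 active means mean inhibition above a cutoff equal to the average over all tested compounds plus one standard deviation, cut at about 70% in these data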;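 further: luciferase from a UAS reporter driven by GAL4-VP16 transactivation; 0% = DMSO with VP16-transfected cells and 100% = DMSO with cells lacking VP16; higher means less reporter light so more repression of VP16 activity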); conditions: CHO-S GAL4-VP16 luciferase reporter, at 3.98 µM, stronger effect = higher value
# Sequence of Insulin-degrading enzyme (Homo sapiens) (P14735 whole entry, looked up): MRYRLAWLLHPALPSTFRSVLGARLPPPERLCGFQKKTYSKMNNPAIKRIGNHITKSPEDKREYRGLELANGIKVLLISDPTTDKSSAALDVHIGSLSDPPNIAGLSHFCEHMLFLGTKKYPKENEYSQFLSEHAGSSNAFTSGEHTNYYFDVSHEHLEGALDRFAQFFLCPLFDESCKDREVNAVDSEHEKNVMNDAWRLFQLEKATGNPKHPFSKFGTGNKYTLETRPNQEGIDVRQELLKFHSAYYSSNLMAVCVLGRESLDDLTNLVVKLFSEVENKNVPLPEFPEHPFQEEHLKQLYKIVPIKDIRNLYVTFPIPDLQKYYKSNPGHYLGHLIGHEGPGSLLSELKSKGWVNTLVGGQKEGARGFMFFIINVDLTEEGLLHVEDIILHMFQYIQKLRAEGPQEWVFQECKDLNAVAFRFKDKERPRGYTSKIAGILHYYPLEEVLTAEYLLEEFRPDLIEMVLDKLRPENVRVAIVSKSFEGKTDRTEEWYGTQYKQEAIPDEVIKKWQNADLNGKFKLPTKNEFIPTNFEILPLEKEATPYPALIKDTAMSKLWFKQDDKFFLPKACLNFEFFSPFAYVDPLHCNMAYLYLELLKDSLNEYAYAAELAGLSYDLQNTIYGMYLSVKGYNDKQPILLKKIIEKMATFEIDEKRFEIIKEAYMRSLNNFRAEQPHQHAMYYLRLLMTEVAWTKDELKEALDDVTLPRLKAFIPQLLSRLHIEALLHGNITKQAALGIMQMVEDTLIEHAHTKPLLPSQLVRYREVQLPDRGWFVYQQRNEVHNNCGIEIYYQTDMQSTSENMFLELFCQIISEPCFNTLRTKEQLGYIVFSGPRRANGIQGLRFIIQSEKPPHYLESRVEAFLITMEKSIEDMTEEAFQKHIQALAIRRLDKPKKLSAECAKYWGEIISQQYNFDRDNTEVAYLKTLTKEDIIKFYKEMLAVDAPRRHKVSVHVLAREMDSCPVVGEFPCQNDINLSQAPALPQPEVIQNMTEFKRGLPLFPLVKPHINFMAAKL
# Sequence of Vasopressin V1a receptor (Homo sapiens) (P37288 whole entry, looked up): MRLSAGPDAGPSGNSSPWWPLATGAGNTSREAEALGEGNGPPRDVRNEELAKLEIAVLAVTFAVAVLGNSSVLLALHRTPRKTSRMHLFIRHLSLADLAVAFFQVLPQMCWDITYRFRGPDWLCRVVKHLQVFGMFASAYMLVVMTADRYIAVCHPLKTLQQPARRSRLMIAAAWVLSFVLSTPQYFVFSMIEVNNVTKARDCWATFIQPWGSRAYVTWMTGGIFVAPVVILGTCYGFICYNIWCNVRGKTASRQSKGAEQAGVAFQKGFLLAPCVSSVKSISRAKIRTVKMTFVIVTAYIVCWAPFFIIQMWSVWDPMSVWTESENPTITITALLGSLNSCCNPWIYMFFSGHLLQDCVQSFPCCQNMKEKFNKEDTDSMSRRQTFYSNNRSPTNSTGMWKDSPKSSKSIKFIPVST
# Sequence of Photoreceptor-specific nuclear receptor (Homo sapiens) (Q9Y5X4 whole entry, looked up, the tested form may be a part): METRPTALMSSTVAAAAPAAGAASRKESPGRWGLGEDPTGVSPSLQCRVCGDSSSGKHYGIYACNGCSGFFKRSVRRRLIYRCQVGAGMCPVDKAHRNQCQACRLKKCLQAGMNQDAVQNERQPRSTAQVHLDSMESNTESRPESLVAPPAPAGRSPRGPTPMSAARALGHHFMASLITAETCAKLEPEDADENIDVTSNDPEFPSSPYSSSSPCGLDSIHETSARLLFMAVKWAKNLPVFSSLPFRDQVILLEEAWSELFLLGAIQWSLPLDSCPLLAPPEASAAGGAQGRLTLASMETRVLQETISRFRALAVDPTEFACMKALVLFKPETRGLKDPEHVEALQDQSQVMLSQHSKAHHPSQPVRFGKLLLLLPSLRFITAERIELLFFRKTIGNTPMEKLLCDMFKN
# Sequence of Oxytocin receptor (Homo sapiens) (P30559 whole entry, looked up): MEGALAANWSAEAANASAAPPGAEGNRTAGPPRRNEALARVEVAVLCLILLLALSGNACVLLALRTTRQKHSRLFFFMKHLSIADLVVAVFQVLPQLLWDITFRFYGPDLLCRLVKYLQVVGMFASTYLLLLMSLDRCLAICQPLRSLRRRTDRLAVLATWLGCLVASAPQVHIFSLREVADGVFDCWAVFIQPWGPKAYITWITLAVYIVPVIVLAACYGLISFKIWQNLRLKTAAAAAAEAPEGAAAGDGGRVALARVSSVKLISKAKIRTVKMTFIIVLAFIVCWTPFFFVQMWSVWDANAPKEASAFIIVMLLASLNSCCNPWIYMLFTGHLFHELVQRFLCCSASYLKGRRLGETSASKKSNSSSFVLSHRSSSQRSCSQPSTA
structure (smiles),measurement,setting,value
O=C(C1=C[C@H](c2coc3ccccc3c2=O)C[C@H](OCc2ccc(CO)cc2)O1)N1CCN(Cc2ccccc2)CC1,inhibition,[1],2.63%
same,inhibition,[2],17.5%
CC(=O)c1cc(NC(=O)c2ccccc2)c(=O)oc1/C=C/N(C)C,inhibition,[1],31% (active)
same,inhibition,[2],5.05%
CN(C)c1ccc(/C=C2\NC(=S)N(Cc3ccccc3)C2=O)cc1,inhibition,[1],135% (active)
same,inhibition,[2],24.2% (active)
Cn1c2ccccc2c2cc(/C=C(\NC(=O)c3ccccc3)C(=O)NCC(=O)O)ccc21,inhibition,[1],17.3% (active)
same,inhibition,[2],5.76%
CC(C(=O)c1ccc(-c2ccccc2)cc1)[n+]1cccc(Br)c1 (stereo not drawn),inhibition,[1],16.4% (active)
same,inhibition,[2],14.3%
N#C/C(=C\c1ccc(N2CCOCC2)o1)C(=O)N1CCOCC1,inhibition,[1],14.7%
same,inhibition,[2],8.42%
COc1ccc(NS(=O)(=O)c2ccc(Oc3c(C#N)cccc3C#N)cc2)cc1,activation,[3],17.5%
same,activation,[4],13.7%
same,inhibition,[5],94.9% (active)
same,inhibition,[6],88% (active)
CN1/C(=c2/s/c(=C3/C(=O)N(c4ccccc4)NC3=Nc3ccccc3)n(C)c2=O)C(C)(C)c2ccccc21,inhibition,[1],8.19%
same,inhibition,[2],11.6%
CCCCc1cc(=O)oc2c(C)c(OCC(=O)N3CCC(C(N)=O)CC3)ccc12,inhibition,[1],8.74%
same,inhibition,[2],11.7%
O=C(Nc1ccc(Sc2ccc(Br)cc2)cc1)c1ccco1,inhibition,[1],14.3%
same,inhibition,[2],20.9%
Cc1c(-c2cccc(Cl)c2)nc2ccccc2c1C(=O)OCC(=O)N(C)C1CCS(=O)(=O)C1 (stereo not drawn),inhibition,[1],16.9% (active)
same,inhibition,[2],14.1%
COc1ccc(N2CCN(C(=O)/C(C#N)=C/c3ccccc3)CC2)cc1,inhibition,[1],8.71%
same,inhibition,[2],5.82%
CCN(CC)c1ccc2cc(C(N)=O)/c(=N\NC(=O)c3ccncc3)oc2c1,inhibition,[1],85.5% (active)
same,inhibition,[2],28.8% (active)
CCN1CCCC1CNc1ncnc2c1[nH]c1ccc(F)cc12 (stereo not drawn),inhibition,[1],3.64%
same,inhibition,[2],8.81%
CCN1/C(=C/c2ccc3ccc(C)cc3[n+]2CC)Sc2ccccc21,inhibition,[1],55.5% (active)
same,inhibition,[2],107% (active)
CS(=O)(=O)N(Cc1ccccc1)c1ccc(C(=O)NN=C2CCCCCC2)cc1,inhibition,[1],3.28%
same,inhibition,[2],6.18%
CCOc1cc2c(Cl)ncnc2c(OCC)c1OCC,inhibition,[1],4.73%
same,inhibition,[2],6.67%
O=C(/C=C/c1ccc(OCc2c(F)cccc2Cl)cc1)N1CCOCC1,inhibition,[1],12.4%
same,inhibition,[2],67.9% (active)
